Laboratory results reported in the supplement of paper PMC7156485.
Where “and” joins values, the source holds several entries; their conditions need not be identical. Identical values can stand only once. ± gives the standard deviation of the averaged measurements.

Assays:
Details in all cases: concentration: 10 µM; 24 h
HCC1569 [1] = assay: cell number relative to DMSO (% of DMSO); higher = more cells (less growth inhibition / toxicity)
Summary of the method: (§1)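 In 384-well plates holding 800 HCC1569 or TDF cells per well in RPMI with 10% FBS, compounds were tested at 10 µM for 24 h at 37 °C in triplicate. Fixation used 3.7% formaldehyde. Staining used a rabbit anti-H1.0 antibody with an AlexaFluor 647 secondary, plus DAPI. Each value, H1.0 nuclear intensity or cell number, is a median of replicates shown as percent of the plate control, and HCC1569 values were smoothed for positional effects.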

TDF [2] = assay: as above
Summary of the method: as §1

TDF [3] = assay: H1.0 immunofluorescence intensity relative to DMSO (% of DMSO); higher = stronger H1.0 induction, active = 120 or more
Summary of the method: as §1

HCC1569 [4] = assay: H1.0 immunofluorescence intensity relative to DMSO (% of DMSO); higher = stronger H1.0 induction, active = 140 or more
Summary of the method: as §1
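Wherever H1.0 immunofluorescence intensity relative to DMSO is given: TDF is a line of transformed human dermal fibroblasts of mesenchymal origin.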
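Wherever cell number relative to DMSO is given: TDF denotes transformed human dermal fibroblasts of mesenchymal origin.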

SMILES | cell number (HCC1569 [1]) | cell number (TDF [2]) | H1.0 immunofluorescence intensity (TDF [3]) | H1.0 immunofluorescence intensity (HCC1569 [4])
Cc1nc2cc3nc(-c4cccs4)cnc3cc2n1C | 106 | 96.2 | 102 (inactive) | 94.7 (inactive)
O=C1CSc2ccccc2N1Cc1cccc(C(F)(F)F)c1 [4-[3-(trifluoromethyl)benzyl]-2H-1,4-benzothiazin-3(4H)-one] | 102 | 106 | 96.3 (inactive) | 105 (inactive)
CCCCCCCCCCCCC(O)C(=O)O (stereo unspecified) [2-Hydroxymyristic acid] | 103 | 103 | 95.6 (inactive) | 102 (inactive)
COc1ccc(CCN(C)CCCC(C#N)(c2cc(OC)c(OC)c(OC)c2)C(C)C)cc1OC.Cl (racemic) | 96.5 | 109 | 89 (inactive) | 92.3 (inactive)
O=C(O)c1ccc(NC(=O)[C@H](CC2CCCC2)n2cnc(C(F)(F)F)c2)nc1 | 100 | 100 | 96.9 (inactive) | 106 (inactive)
CCCCCC=CCC=CCC=CCCCCCCC(=O)O [8(Z), 11(Z), 14(Z)-Eicosatrienoic Acid] | 97.9 | 101 | 97.9 (inactive) | 98.7 (inactive)
CN1CCN(CCCN2c3ccccc3Sc3ccc(C(F)(F)F)cc32)CC1.Cl.Cl [Trifluoperazine.2HCl] | 94.5 | 108 | 97 (inactive) | 122 (inactive)
O=c1c(OC2OC(C(O)CO)C(O)C2O)c(-c2ccc(O)c(O)c2)oc2cc(O)cc(O)c12 (stereo unspecified) [Isoquercitrine] | 103 | 105 | 102 (inactive) | 87.9 (inactive)
CC(C)NCC(O)c1ccc2ccccc2c1.Cl (stereo unspecified) [Pronethalol.HCl] | 101 | 107 | 86.6 (inactive) | 102 (inactive)
CC12C=CC(=O)C=C1CCC1C3CC(O)C(O)(C(=O)CO)C3(C)CC(O)C12F (stereo unspecified) [Triamcinolone] | 97.5 ± 4.1 | 105 ± 9.9 | 86.8 (inactive) | 117 (inactive)
O=c1cc(O)cc(C=Cc2ccc(O)c(O)c2)o1 [Hispidin] | 97.3 | 94.8 | 97 (inactive) | 108 (inactive)
O=C(c1ccc(C(=O)N2CCC(N3CCCC3)CC2)c(Nc2ccccc2)c1)N1CCC(N2CCCC2)CC1 | 99.8 | 104 | 86.5 (inactive) | 102 (inactive)
O=C(C=Cc1ccc(O)cc1)c1ccc(O)cc1O [Isoliquiritigenin] | 96.3 | 99.6 | 89.2 (inactive) | 100 (inactive)
C[N+](C)(C)CCOC(=O)CCC(=O)OCC[N+](C)(C)C [Succinylcholine] | 100 | 101 | 99.9 (inactive) | 101 (inactive)
COc1cc2c3cc1Oc1c(OC)c(OC)cc4c1C(Cc1ccc(OC(=O)c5ccc([N+](=O)[O-])cc5)c(c1)Oc1ccc(cc1)CC3N(C)CC2)N(C)CC4 (stereo unspecified) [E6 Berbamine] | 90.2 | 95.2 | 98.8 (inactive) | 97.7 (inactive)
Cc1ccc(-c2nn(C(C)(C)C)c3ncnc(N)c23)cc1 | 69.8 | 109 | 94.8 (inactive) | 188 (active)
CC12C=CC(=O)C=C1CCC1C2=CCC2(C)C(C(=O)CN3CCN(c4cc(N5CCCC5)nc(N5CCCC5)n4)CC3)CCC12.O=C(O)C=CC(=O)O (stereo unspecified) | 91.7 and 96.8 | 93.4 and 95.2 | 95.3 (inactive) and 98.1 (inactive) | 98 (inactive) and 96.5 (inactive)
CC1C=CC=CC=CC=CC=CC=CC=CC(OC2OC(C)C(O)C(N)C2O)CC2OC(O)(CC(O)CC(O)C(O)CCC(O)CC(O)CC(=O)OC(C)C(C)C1O)CC(O)C2C(=O)O (stereo unspecified) [Amphotericin B] | 97.4 | 89.9 | 105 (inactive) | 83.9 (inactive)
C=CC(C)(O)CCC1C(C)(O)CCC2C(C)(C)CCCC21C (stereo unspecified) [Sclareol] | 105 | 90.1 | 105 (inactive) | 94.7 (inactive)
FC(F)(F)c1ccc(CNc2ccc(Cc3c[nH]c4ncccc34)cn2)cc1 | 75.5 | 74.9 | 108 (inactive) | 139 (inactive)
CCCCCC=CCC=CCCCCCCCCCC(=O)O [Eicosadienoic acid] | 103 ± 1.2 | 92.6 ± 7.5 | 100 (inactive) | 96.4 (inactive)
CCN(c1nc(N)c(C(=O)N=C(N)N)nc1Cl)C(C)C [5-(N-Ethyl-N-isopropyl)amiloride] | 103 | 95 | 97.2 (inactive) | 91 (inactive)
CN1CCC(c2c(O)cc(O)c3c(=O)cc(-c4ccccc4Cl)oc23)C(O)C1 (stereo unspecified) [Alvocidib] | 59.4 | 19.9 | 132 (active) | 111 (inactive)
Cc1ccc(S(=O)(=O)Cc2nc(-c3ccc(C(=O)NCc4cccnc4)cc3)oc2C)cc1 | 87 | 86.8 | 102 (inactive) | 127 (inactive)
CC1(C)CC=C(c2cnc3ccccc3c2)c2cc(C(=O)Nc3ccc(C(=O)O)cc3)ccc21 | 99.8 | 99.3 | 97.3 (inactive) | 96.8 (inactive)

SMILES | cell number (HCC1569 [1]) | cell number (TDF [2]) | H1.0 immunofluorescence intensity (TDF [3]) | H1.0 immunofluorescence intensity (HCC1569 [4])
COCC(=O)NCC=Cc1ccc2ncnc(Nc3ccc(Oc4ccc(C)nc4)c(C)c3)c2c1 | 76.8 | 94.9 | 98.3 (inactive) | 158 (active)
CCCCCCC=CC=CCCCCCCCC(=O)O [9(Z), 11(Z)-octadecadienoic acid] | 99.8 | 108 | 107 (inactive) | 103 (inactive)
O=C1Nc2ccc(I)cc2C1=Cc1cc(Br)c(O)c(Br)c1 | 98.5 and 105 | 103 | 93.5 (inactive) and 85.7 (inactive) | 110 (inactive) and 83.8 (inactive)
O=c1[nH]cc(F)c(=O)[nH]1 [5-Fluorouracil] | 81.345 ± 0.068 | 92.4 ± 4.8 | 97.7 (inactive) | 94.5 (inactive)
CCCCCCCCCCCCCC=CC(O)C(CO)NC(=O)CCCCC (stereo unspecified) [C6 Ceramide] | 100 | 59.7 | 151 (active) | 101 (inactive)
CC(N)C1CCC(C(=O)Nc2ccncc2)CC1.Cl.Cl.O (stereo unspecified) | 109 | 104 | 97.1 (inactive) | 102 (inactive)
Cl.O=C(O)C1=CCNCC1 [Isoguvacine hydrochloride] | 106 | 108 | 106 (inactive) | 98.2 (inactive)
COc1cc2nc(N3CCN(C(=O)C4=CC5C=CC4CC5)CC3)nc(N)c2cc1OC (stereo unspecified) [Prazobind] | 101 | 102 | 95.3 (inactive) | 93.2 (inactive)
Br.Oc1ccc(C2CNCc3sccc32)cc1O (stereo unspecified) | 100 | 96.3 | 94.4 (inactive) | 112 (inactive)
NS(=O)(=O)c1cc2c(cc1Cl)NCNS2(=O)=O [Hydrochlorothiazide] | 105 | 107 | 90.9 (inactive) | 89.9 (inactive)
CC(=O)OC1CC2CCC3C(CCC4(C)C3CC([N+]3(C)CCCCC3)C4OC(C)=O)C2(C)CC1N1CCCCC1 (stereo unspecified) [Vecuronium] | 103 | 95.7 | 99.2 (inactive) | 110 (inactive)
COc1ccc2cc(OCC3(C(=O)O)CN(C(=O)c4ccc(F)cc4)C3)ccc2c1 | 105 | 103 | 93.7 (inactive) | 95.8 (inactive)
CNC1C(O)C(NC)C2OC3(O)C(=O)CC(C)OC3OC2C1O (stereo unspecified) [Spectinomycin] | 104 | 98 | 97 (inactive) | 87 (inactive)
O=C(Nc1ccc(N2CCOCC2)c(S(=O)(=O)Nc2ccccc2Cl)c1)c1ccncc1 [Chk2 Inhibitor] | 98.5 | 110 | 87.3 (inactive) | 99.5 (inactive)
COC1=CC(=O)CC(C)C12Oc1c(Cl)c(OC)cc(OC)c1C2=O (single isomer, unassigned; (+)) [(+)-Griseofulvin] | 100 | 108 | 99.2 (inactive) | 95.6 (inactive)
CCN(CC)CCCC(C)Nc1c2ccc(Cl)cc2nc2ccc(OC)cc12 (stereo unspecified) [Quinacrine] | 89.3 | 39.5 | 118 (inactive) | 180 (active)
COc1cc2ncnc(Nc3cccc(Cl)c3)c2cc1OC [Tyrphostin AG 1478] | 92.8 | 94.6 | 96.2 (inactive) | 119 (inactive)
O=C(NCCO)c1cccc(-c2cc(Nc3ccc(OC(F)(F)F)cc3)ncn2)c1 | 91.1 | 94.8 | 110 (inactive) | 119 (inactive)
FC(F)(F)c1ccccc1-n1ccnc1 [1-[2-(Trifluoromethyl)phenyl]imidazole] | 100 | 96 | 96.5 (inactive) | 108 (inactive)
CC(C)(C)C1(O)CCN2CC3c4ccccc4CCc4cccc(c43)C2C1.Cl (single isomer, unassigned; (+)) [(+)-Butaclamol.HCl] | 106 | 108 | 95.7 (inactive) | 100 (inactive)
CC1CC2OC2C=CC=CC(=O)Cc2c(Cl)c(O)cc(O)c2C(=O)O1 (stereo unspecified) [Radicicol] | 66.2 | 15.9 | 133 (active) | 121 (inactive)
NC(=O)c1noc([C@H](CCCC2CCCCC2)CC(=O)NO)n1 | 73.8 | 95.6 | 99.6 (inactive) | 109 (inactive)
c1ccc2c(CC3=NCCN3)cccc2c1 [Naphazoline] | 99.4 | 102 | 98 (inactive) | 113 (inactive)
CCCCCCCCCCCC=CCC=CCCCC(=O)O [Eicosa-5,8-dienoic acid (20:2 n-12)] | 101 | 99.6 | 96.8 (inactive) | 105 (inactive)
